Source: PubChem BioAssay (several laboratories)
The list is not random: actives were taken first. Their share in the collection is about 3.2%.
MEKK3 PB1 HTS = modulators of MEKK3-MEK5 PB1 binding, primary screen, biochemical, wildtype MEKK3, multiplex bead flow cytometry, Alexa488-MEK5. bead-based flow cytometry, Alexa488-MEK5 binding to MEKK3; actives lie on both sides; 0 = blocked by unlabeled MEK5, 100 = vehicle. AID 1529, 2009. 290,000 tested, 1.4% active. binding response (% of control), % at 10 µM. Mitogen-activated protein kinase kinase kinase 3 (Homo sapiens), Q99759;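 active = binding response more than 3 SD above or below the average of its plate-row segment, actives on both sides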;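 also: Alexa488 bead fluorescence after subtracting the streptavidin-only scavenger bead signal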
Target sequence (Q99759 whole entry, looked up): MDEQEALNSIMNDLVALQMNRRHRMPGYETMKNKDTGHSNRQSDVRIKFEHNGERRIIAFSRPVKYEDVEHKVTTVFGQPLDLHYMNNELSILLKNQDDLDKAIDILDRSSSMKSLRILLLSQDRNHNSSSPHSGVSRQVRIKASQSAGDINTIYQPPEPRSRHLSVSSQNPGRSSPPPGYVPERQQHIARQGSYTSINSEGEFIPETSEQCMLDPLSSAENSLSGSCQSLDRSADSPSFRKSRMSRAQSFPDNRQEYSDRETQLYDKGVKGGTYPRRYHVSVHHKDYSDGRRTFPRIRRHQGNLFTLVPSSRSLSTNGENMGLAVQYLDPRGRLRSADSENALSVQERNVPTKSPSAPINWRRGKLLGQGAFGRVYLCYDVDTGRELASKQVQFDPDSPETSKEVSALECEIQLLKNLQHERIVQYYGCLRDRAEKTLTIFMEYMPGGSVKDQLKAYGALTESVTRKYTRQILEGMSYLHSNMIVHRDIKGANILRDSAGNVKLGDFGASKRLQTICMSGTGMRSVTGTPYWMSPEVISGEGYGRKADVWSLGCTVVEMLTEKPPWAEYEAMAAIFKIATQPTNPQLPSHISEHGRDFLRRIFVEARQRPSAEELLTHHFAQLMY
SKN-1 block = suppressors of acrylamide-induced Pgst-4::GFP reporter in worms, primary screen, SKN-1 inhibitor project, whole organism, uHTS, GFP/RFP fluorescence ratio, strain VP596 | C. elegans VP596 Pgst-4::GFP/RFP ratio, 24 h | inhibition, % at 21.8 µM | 360,000 tested, 0.49% active | AID 624304, 2012;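 active = interference check ratio from 0.5 to 1.5 plus GFP to RFP signal ratio inhibition reaching or exceeding a fixed threshold, cut at about 30% in these data, passing the limit was not always enough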
MEKK2wt PB1 HTS = modulators of MEK5 binding to wildtype MEKK2, primary screen, biochemical, multiplex bead flow cytometry, Alexa488-MEK5; Alexa488-MEK5 binding to MEKK2 WT; actives lie on both sides; binding response (% of control), % at 10 µM; 290,000 tested, 1.1% active; in the data active = binding response below about 67% or above about 130%
MEKK2 mut-MEK5 = MEK5 binding signal on mutant MEKK2 PB1, primary screen, biochemical, multiplex bead flow cytometry, Alexa488-MEK5; Alexa488-MEK5 binding to MEKK2 mutant; percent response, % at 10 µM; 290,000 tested, 0.35% active; AID 1530, 2009; in the data active = percent response above about 24%, passing the limit was not always enough
CendR NRP1 mod = modulators of CendR peptide binding to NRP-1, primary screen, biochemical, fluorescence polarization, uHTS | Neuropilin-1 (Homo sapiens), O14786 | FAM-RPARPAR peptide binding to NRP-1 | inhibition, % at 25 µM | 360,000 tested, 0.85% active | AID 602438, 2012;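 active = inhibition or corrected inhibition above about 18%, plus a signal ratio from 0.5 to 1.5, limit read from the data, passing the limit was not always enough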
MEKK2wt confirm = modulators of MEK5 binding to wildtype MEKK2, confirmation, biochemical, single concentration, multiplex bead flow cytometry; shares compounds with MEKK3 PB1 HTS; 5,900 tested, 2.4% active; Alexa488-MEK5 binding to MEKK2 WT; actives lie on both sides; binding response (% of control), % at 10 µM; in the data active = binding response below about 16% or above about 210%; inactive = in between
MEKK2mut confirm = mutant MEKK2 PB1-MEK5 binding signal retest – biochemical, single concentration, multiplex bead flow cytometry, confirmation; shares compounds with MEKK3 PB1 HTS; Alexa488-MEK5 binding to MEKK2 mutant; percent response, % at 10 µM; 5,900 tested, 2% active; in the data active = percent response mostly above about 71%, no sharp cut-off; inactive = mostly below about 38%;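 also: higher means compound restores mutant binding toward wildtype level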
MEKK3-MEK5 inh = MEKK3 wild-type PB1 binding to MEK5, inhibitors, confirmation, biochemical, bead multiplex flow cytometry, single concentration, wildtype; binding response (% of control), % at 10 µM; Alexa488-MEK5 binding to MEKK3; hits give low values; 5,900 tested, 1.8% active; shares compounds with MEKK3 PB1 HTS;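 active = binding response below 72% of control, or above a set upper limit, though filed actives all read lower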;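 also: 100% = DMSO only wells and 0% = binding blocked by excess unlabeled MEK5; lower values mean stronger disruption of MEK5 binding to MEKK3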
The depositor's hits bear a star; / = no result shown; [ ] = remark or other dose.

SMILES	MEKK3 PB1 HTS	SKN-1 block	MEKK2wt PB1 HTS	MEKK2 mut-MEK5	CendR NRP1 mod	MEKK2wt confirm	MEKK2mut confirm	MEKK3-MEK5 inh
CCN(CC)CCCN(C(=O)c1ccc(Br)cc1)c1nc(-c2ccc(OC)cc2)cs1	100	-13	176*	24*	-2	152	21	78
Cc1noc(C)c1NC(=O)N(C)C[C@H]1OCCCC[C@@H](C)Oc2ccc(NS(=O)(=O)c3ccccc3)cc2C(=O)N([C@H](C)CO)C[C@@H]1C	/	1	/	/	-2	/	/	/
COc1ccc(CNC(=O)c2cccc(NC(=O)CC3SC(N4CCCCC4)=NC3=O)c2)cc1 (stereo not drawn)	/	-10	/	/	-3	/	/	/
CC(C)(C)N=C1SCC(C)(/C=N/O)S1 (stereo not drawn)	100	13	104	2	-8	/	/	/
O=C(Cc1cccs1)N/N=C/C=C/c1ccccc1	129*	3	104	0	2	104	0	104
CCOc1ccc(C2OC34CCCCC3C(C#N)(C#N)C2(C#N)C(=N)O4)cc1OC (stereo not drawn)	101	31	100	2	16	/	/	/
C=CCn1c(=O)c2c3c(sc2n2c(Nc4ccccc4)nnc12)CCCC3	10*[inhibitor]	-6	13*[inhibitor]	-22	4	91	-31	96
Cc1ccc2cc(CN(Cc3nnnn3C3CCCCC3)CC3CCCO3)c(=O)[nH]c2c1 (stereo not drawn)	1.0*[inhibitor]	6	-3.0*[inhibitor]	-20	7	94	-1	99
O=C(Nc1cc(Cl)ccc1Cl)P(=O)(O)c1ccccc1	/	1	/	/	7	/	/	/
NC(=O)N1c2ccccc2C=Cc2ccccc21	94	-2	103	-2	1	/	/	/
CCOc1ccc(CCNC(=O)CCc2nnc3ccc(N4CCCCC4)nn23)cc1OCC	97	10	100	4	7	/	/	/
COCc1nnc(NS(=O)(=O)c2ccc(F)cc2)s1	101	-4	99	13	7	/	/	/
Cc1ccc(C(=O)N/N=C2\CCc3ccccc32)c(C)c1	141*	8	110	1	7	107	0	105
C=C1CCC(OC(C)=O)C2(C)CCC3C(C)C(=O)OC3C12O (stereo not drawn)	105	-23	109	8	3	/	/	/
Cc1ccc(CN2C(=O)CCC2C(=O)N2CCN(c3ccccc3)CC2)cc1 (stereo not drawn)	4.0*[inhibitor]	-1	6.0*[inhibitor]	-46	4	108	10	106
Cc1cc(Cl)ccc1OCC(=O)OCC(=O)Nc1ccc(F)c([N+](=O)[O-])c1	102	1	103	0	-2	/	/	/
c1ccc(-n2ncc3c(NCCN4CCOCC4)ncnc32)cc1	93	-6	92	-6	-8	/	/	/
Cc1c(C2=CCN(S(=O)(=O)c3ccc(Br)cc3)CC2)c2ccccc2n1C	101	33	103	0	-34	/	/	/
CCCC(=O)C1=C(O)C(C(=O)OC)C(C)(C)CC1=NCc1ccccc1 (stereo not drawn)	104	7	109	12	11	/	/	/
COc1cc(O)c(C(CC(=O)N2CCOCC2)c2cc(OC)c(OC)c(OC)c2)c(OC)c1 (stereo not drawn)	126	3	154*	3	7	97	2	101
O=C(CN1C(=O)c2ccccc2C1=O)Nc1cccc(Cl)c1	102	14	100	-2	-2	/	/	/
Cc1nc2sccn2c(=O)c1CCN1CCC(=C(c2ccccc2)c2ccc(F)cc2)CC1	120	/	157*	13	/	123	4	101
CC1(C)CC(=O)c2c(O)cc(OCc3ccc(Br)cc3)cc2O1	101	-8	104	2	10	/	/	/
COc1ccc(-c2coc3c(CN4CCCCC4)c(O)c(CN4CCCCC4)c(O)c3c2=O)cc1	107	/	144*	18	/	150	31	105
COC(=O)C1=C(NC(=O)c2ccccc2C)CCS1	46*[inhibitor]	11	54	-15	6	89	-30	92
SMILES	MEKK3 PB1 HTS	SKN-1 block	MEKK2wt PB1 HTS	MEKK2 mut-MEK5	CendR NRP1 mod	MEKK2wt confirm	MEKK2mut confirm	MEKK3-MEK5 inh
CCN(CC)c1ccc(C=Nc2cccnc2Cl)c(O)c1	92	13	66*[inhibitor]	-5	-11	97	2	102
Cc1ccc(Oc2c(C=O)c3ccccc3n2C)cc1	102	6	99	6	12	/	/	/
O=C(O)c1ccccc1CC(CCc1ccccc1)C(=O)O (stereo not drawn)	/	-7	/	/	-9	/	/	/
COc1ccccc1-n1c(CNC(=O)c2cccc([N+](=O)[O-])c2C)n[nH]c1=S	26*[inhibitor]	-4	36*[inhibitor]	-33	9	96	1	98
CCOc1cc(/C=C/C(=O)N(CC)CC(=O)NCc2cccs2)cc(Cl)c1OC	/	11	/	/	10	/	/	/
N=c1n(Cc2ccc(Cl)cc2)c2ccccc2n1CC(O)COc1ccccc1 (stereo not drawn)	86	-4	142*	3	11	149	47	105
CCOC(=O)c1c(C)n(C)c2ccc(OC)c(NC(=O)CN3CCC(C(=O)OCC)CC3)c12	47*[inhibitor]	10	55	-37	-14	102	6	102
COc1nccnc1NS(=O)(=O)c1ccc(NC(=S)NC(=O)c2ccc(F)c(F)c2)cc1	154*	3	106	1	12	98	1	97
Cc1ccc(S(=O)(=O)N=Nc2c(O)[nH]c3ccccc23)cc1	126*	32	121	6	5	104	4	105
COc1cccc2c1C(=O)c1c(O)c3c(c(O)c1C2=O)C[C@@](O)(C(C)=O)C[C@@H]3O[C@H]1C[C@H](N)[C@H](O)[C@H](C)O1	99	68	84	0	142	/	/	/
COc1cccc(NC(=O)C2CCCN2C(=O)Nc2ccccc2F)c1 (stereo not drawn)	1.0*[inhibitor]	9	-2.0*[inhibitor]	-21	-1	99	-1	100
Cc1c(-c2ccccc2)[n+](=O)c(-c2ccc(Br)cc2)c(C)n1[O-]	91	13	90	-5	4	/	/	/
CCc1cc[n+](CC(=O)Nc2ccc(Cl)cc2Cl)cc1	3.0*[inhibitor]	-5	4.0*[inhibitor]	-4	3	108	4	101
COc1ccc(Nc2c3c(nc4c(-c5ccccc5)c(C)nn24)CCC3)cc1	128*	14	116	0	13	98	0	106
